In paper PMC6919601, “Identification of Plasmodium dipeptidyl aminopeptidase allosteric inhibitors by high throughput screening” (PLoS ONE, 2019):
About 230 (0.21%) of roughly 110,000 compounds showed an effect of 50% or more. This is one part of a sample in which strong results are shown more often than they occur.

What follows are compounds tested against DPAP1 (Plasmodium falciparum, UniProt Q8IIJ9) (assay: primary screen, percent inhibition; read by cleavage of a fluorogenic dipeptide substrate; higher = more effect of the substance).
Chain of DPAP1 (Q8IIJ9 whole entry, looked up): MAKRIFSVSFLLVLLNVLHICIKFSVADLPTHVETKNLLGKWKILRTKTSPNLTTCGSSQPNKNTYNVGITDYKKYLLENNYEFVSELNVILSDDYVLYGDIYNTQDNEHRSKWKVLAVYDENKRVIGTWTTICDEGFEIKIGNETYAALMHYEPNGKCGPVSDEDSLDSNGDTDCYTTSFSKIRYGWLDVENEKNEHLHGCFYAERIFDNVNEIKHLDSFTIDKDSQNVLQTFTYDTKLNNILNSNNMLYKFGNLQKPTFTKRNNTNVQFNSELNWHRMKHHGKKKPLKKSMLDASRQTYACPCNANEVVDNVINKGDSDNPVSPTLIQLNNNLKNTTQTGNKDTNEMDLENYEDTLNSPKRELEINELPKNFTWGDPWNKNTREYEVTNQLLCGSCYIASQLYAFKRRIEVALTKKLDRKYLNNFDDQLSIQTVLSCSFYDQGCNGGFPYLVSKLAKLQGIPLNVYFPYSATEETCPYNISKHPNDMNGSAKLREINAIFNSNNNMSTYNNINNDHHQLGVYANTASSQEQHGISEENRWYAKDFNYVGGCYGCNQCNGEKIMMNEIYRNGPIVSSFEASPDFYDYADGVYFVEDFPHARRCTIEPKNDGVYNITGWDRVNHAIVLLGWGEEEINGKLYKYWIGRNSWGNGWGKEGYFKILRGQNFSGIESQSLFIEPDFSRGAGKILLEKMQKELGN
Parameters: species or system P. falciparum D10 trophozoite lysates; single well
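Also: 30 min substrate incubation versus DMSO and 10 µM JCP410 controls.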

Row | Structure (SMILES) | % Inhibition @ 10 uM [%]
1 | N#CC1=C2SCN(C3CCCCC3)CN2C(=O)CC1c1cccc2ccccc12 (stereo not shown) | 53.8
2 | O=C(NCCc1c[nH]c2ccccc12)c1noc2c1COc1ccccc1-2 | 91.5
3 | CC(=O)c1cccc(NS(=O)(=O)c2ccc(Oc3ccccc3Cl)cc2)c1 | -3.87
4 | N#CC1=C2SCN(Cc3ccco3)CN2C(=O)CC1c1ccc(Cl)cc1 (stereo not shown) | 42.2
5 | CSC1=C(C#N)C2(CCCC2)C(C#N)C(=O)N1 (stereo not shown) | -0.239
6 | CC(C)Oc1ccc(-c2cc(C(=O)NCCCN3CCOCC3)c3ccccc3n2)cc1 | -12.3
7 | CC(=O)Nc1ccc(NC(=O)c2cccc(Cl)c2Cl)cc1 | 3.74
8 | Cc1ccc2[nH]c(SCC(=O)Nc3ccc(Cl)cc3)nc2c1 | 5.24
9 | COc1ccccc1/C=C/c1nn2c(C3COc4ccccc4O3)nnc2s1 (stereo not shown) | 50.2
10 | COCCNC(=O)c1sc2ncn(CC(=O)N3CCC(C)CC3)c(=O)c2c1C | -2.17
11 | COCCCNC(=O)c1noc2c1COc1ccc(C)cc1-2 | 5.1
12 | CC(C)c1ccc(S(=O)(=O)Nc2ccc3oc(=O)sc3c2)cc1 | 1.13
13 | C=CCSc1nnc(NC(=O)Cc2coc3ccc(C)cc23)s1 | 1
14 | O=C(/C=C/c1ccco1)c1ccc(F)cc1 | 14.1
15 | C[C@H](NC(=O)CCc1ccccc1)c1ccccc1 | 4.22
16 | CCOC(=O)c1c(C)nc(S)c(C#N)c1-c1ccc(OC)cc1 | 52.9
17 | COc1ccc(C2=N/C(=C\c3cccs3)C(=O)O2)cc1 | 11.6
18 | COc1ccccc1-c1nn2c(C3COc4ccccc4O3)nnc2s1 (stereo not shown) | 7.5
19 | CCOc1ccc(C2CC(=O)N3CN(C)CSC3=C2C#N)cc1OC (stereo not shown) | 47.5
20 | CC(c1ccccc1)N1CSC2=C(C#N)C(c3cccs3)CC(=O)N2C1 (stereo not shown) | 68
21 | Cc1cc2c(c(S)n1)C(=O)O/C2=C\c1ccco1 | 67.6
22 | COc1ccc2nc3sc(C(=O)N4CCOCC4)cc3cc2c1 | 89.7
23 | CCCCNC(=O)c1cnn2c(C(F)F)cc(-c3ccccc3)nc12 | 4.08
24 | O=c1c2c3c(sc2[nH]c(=S)n1-c1ccccc1)CC1(CCCCC1)CC3 | 0.774

Row | Structure (SMILES) | % Inhibition @ 10 uM [%]
25 | CCOC(=O)C1=C(O)/C(=C\c2ccccc2OC)N=C1C | -1.6
26 | CCOc1cc(CN2CCN(Cc3ccccc3)CC2)ccc1O | 3.9
27 | O=C1c2ccccc2C(=O)N1CNc1ccc(Cl)c(Cl)c1 | -1.17
28 | CCOC(=O)/C=C(\C)N1N=C2c3cc(OC)ccc3CCC2C1c1ccccc1 (stereo not shown) | 2
29 | CC(=O)c1sc2nc(-c3cccs3)cc(-c3cccs3)c2c1N | 7.74
30 | CC(C)CCN1CSC2=C(C#N)C(c3ccc(Cl)cc3)CC(=O)N2C1 (stereo not shown) | 54.6
31 | NC(=O)C1CCN(C(=O)COCc2cc(-c3ccc4c(c3)OCO4)on2)CC1 | -4.1
32 | Cc1csc(NC(=O)C(CCS(C)(=O)=O)N2Cc3ccccc3C2=O)n1 (stereo not shown) | 0.0322
33 | COc1ccc(C(=O)N2CCN(C(=O)c3ccc(OC)cc3)CC2)cc1 | -1.61
34 | CN(C)c1ccc(NC(=O)NC2CCCCC2)cc1 | -12.2
35 | N#Cc1c(-c2ccc(F)cc2)cc(C2CC2)nc1S | 4.63
36 | COc1cccc2cc(-c3cn(-c4cccc(C)c4)c(S)n3)c(=O)oc12 | 20.1
37 | OC(Cn1ccnc1)(c1ccc(F)cc1)c1ccccn1 (stereo not shown) | 2.62
38 | N#CC1=C2SCN(Cc3ccccc3)CN2C(=O)CC1c1cccc2ccccc12 (stereo not shown) | 51.5
39 | COc1ccc2nc3sc(C(=O)NCCCN4CCc5ccccc5C4)cc3cc2c1 | 64.7
40 | CC(C)n1c(-c2ccccc2)nc2ccccc21 | -0.769
41 | O=C1N=C(N2CCN(Cc3ccccc3)CC2)S/C1=C\c1cccc(O)c1 | 51
42 | Fc1ccccc1CSCc1nc2ccccc2[nH]1 | -4.6
43 | COc1cc(C2=N/C(=C\c3ccc(SC)cc3)C(=O)O2)cc(OC)c1OC | -20.1
44 | O=C(O)CN1C(=O)c2cc(Cl)c(Cl)cc2C1=O | 3.67
45 | COc1ccc(/C=C/C(=O)N2c3ccccc3C(C)(c3ccccc3)CC2(C)C)cc1 (stereo not shown) | 56.6
46 | O=C1NC(=O)c2cccc3cccc1c23 | -4.51
47 | COc1cccc(C(=O)N2CCN(C(=O)CCC3CCCC3)CC2)c1 | 0.587
48 | Nc1c(C(=O)Nc2nccs2)sc2nc(-c3cccs3)cc(C(F)(F)F)c12 | 76.8

Row | Structure (SMILES) | % Inhibition @ 10 uM [%]
49 | Cc1nc2c(=O)oc3ccccc3c2n1C | 4.35
50 | CCOc1ccc(C2CC(=O)N3CN(C4CCCCC4)CSC3=C2C#N)cc1 (stereo not shown) | 46.6
51 | Cn1nc(C(=O)NCc2ccco2)c2c1-c1ccccc1SC2 | 30.8
52 | c1ccc(-c2nc3c4cnn(-c5ccccc5)c4ncn3n2)cc1 | -6.09
53 | CCOc1ccc(C2c3c(-c4ccccc4O)n[nH]c3C(=O)N2Cc2ccco2)cc1OC (stereo not shown) | 0.366
54 | c1ccc(-c2csc(NCc3ccco3)n2)cc1 | -0.178
55 | c1cc(CNC2CCCCC2)ccn1 | 1.84
56 | O=C(O)c1ccccc1NC(=O)C12CC3CC(CC(C3)C1)C2 | -5.44
57 | CCc1nnc(NC(=O)CSc2nc(-c3cccs3)cc(C(F)(F)F)c2C#N)s1 | 9.42
58 | O=C(CCN1C(=O)C2C3C=CC(C3)C2C1=O)Nc1cccnc1 (stereo not shown) | -0.551
59 | CCOC(=O)c1c(C)nc(C)c(C(=O)OCC)c1-c1ccc(OC)cc1 | -1.96
60 | CC(=O)ONc1ccc(NC=C2C(=O)N(C)C(=O)N(C)C2=O)cc1 | 8.6
61 | CCOC(=O)/C=C(\C)N1N=C2c3cc(OC)ccc3CCC2C1c1ccc(OC)cc1 (stereo not shown) | -4.49
62 | CCOC(=O)c1c(NC(=O)C23CC4CC(CC(C4)C2)C3)sc2c1CCCC2 | -1.36
63 | COc1ccc(C2=NN(CCc3ccccn3)C(=O)C2)cc1 | -4.06
64 | O=C(CCNS(=O)(=O)c1ccc2nc(O)ccc2c1)NC1CCCc2ccccc21 (stereo not shown) | -2.26
65 | CCCCSCCCNC(=O)C1CCC(CNS(=O)(=O)c2ccc(C)cc2)CC1 (stereo not shown) | 5.47
66 | CN(C)c1ccc(-c2c(C#N)c(N)nc(S)c2C#N)cc1 | 7.55
67 | NC(=O)c1c(NC(=O)COc2ccc(Cl)cc2)sc2c1CCCCCC2 | -4.33
68 | O=C(CSc1nc2ccccc2o1)N1CCN(c2nnc(-c3ccccc3)c3ccccc23)CC1 | 2.46
69 | CN(C)CC1CSCCC1(O)c1cccc(O)c1 (stereo not shown) | -15.4
70 | CCCCOC1CS(=O)(=O)CC1OCCCC (stereo not shown) | -5.28
